The source made the active and inactive calls. Rule for the calls: active = hit-call score of the fitted dose curve at least 0.9, where 1 is the maximum; inactive = score below 0.9.

This experiment in a line: ATG_GLI_CIS: Attagene CIS-FACTORIAL HepG2 Assay for human Zinc Finger Protein GLI1 (AID 2282945). Conditions: HepG2, Attagene cis-factorial reporter mRNA, GLI element; actives raise or lower the signal. In short, it runs like this: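 HepG2 cells transiently transfected with cis-promoter multiplexed reporter units report endogenous transcription factor activity. After 24 h chemical exposure, reporter mRNA was quantified by RT-PCR, 6-FAM labelling, HpaI digestion and capillary electrophoresis, with bidirectional fitting against DMSO.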
`CCOC(=O)CC(C)O` (stereo not drawn): the result was inactive.

For `CCCC(=O)OCCc1ccccc1`, the call was inactive. Regarding `CC1(C)O[C@@H]2[C@@H](CO[C@@]3(COS(N)(=O)=O)OC(C)(C)O[C@@H]23)O1`, the molecule was called inactive. As for `[Cl][Au]([Cl])[Cl]`, the call was inactive. `CCCCCC(C=O)=Cc1ccccc1`: the molecule was classed as inactive.

`C=CC(C)C#N` (stereo not drawn): the result was inactive. Consider `C[C@H]1O[C@@H](O[C@H]2[C@@H](O)C[C@H](O[C@H]3[C@@H](O)C[C@H](O[C@H]4CC[C@@]5(C)[C@H](CC[C@@H]6[C@@H]5C[C@@H](O)[C@]5(C)[C@@H](C7=CC(=O)OC7)CC[C@]65O)C4)O[C@@H]3C)O[C@@H]2C)C[C@H](O)[C@@H]1O`, for which the result was inactive. Turning to `ClC(c1ccccc1)(c1ccccc1)c1ccccc1`, the molecule was called inactive.

`O=c1c(O)c(-c2ccc(O)cc2)oc2cc(O)cc(O)c12`: the result was inactive.

Regarding `CN1CCOCC1`, the molecule was classed as inactive.

In the case of `CC/C=C\CC/C=C/CO`, the result was inactive. The value for `CS(=O)(=O)c1ccc(C2=C(c3ccccc3)C(=O)OC2)cc1` was “inactive”; that for `CC1C2CC(CC2C2CCCC(O)C2)C1(C)C` (stereo not drawn) was “inactive”. As for `COC(=O)Nc1ccc(Cl)c(Cl)c1`, the molecule was classed as inactive. Regarding `CC(O)C1CCCCC1` (stereo not drawn), the molecule was called inactive.

Consider `Oc1c(Cl)cc(Cl)c(Cl)c1Cc1c(O)c(Cl)cc(Cl)c1Cl`, for which the outcome was inactive. For the molecule `N#Cc1ccc(CC(=O)c2cccc(C(F)(F)F)c2)cc1`, the molecule was called inactive. The value for `COS(=O)(=O)O` was “inactive”.

Regarding `CCCCCCOC(=O)CCC`, the call was inactive.

On to `COC(C)(C)CCCC(C)CC=O` (stereo not drawn), for which the outcome was inactive.

`CSCCC=O`: the result was inactive. As to `Brc1ccc(Br)c(Br)c1`, the molecule was called inactive.

In the case of `Cc1cc(C)nc(NS(=O)(=O)c2ccc(N)cc2)n1`, the molecule was called inactive. The value for `CCOCCOCCOCC` was “inactive”. With `C=C1C[C@]23C[C@@]1(O)CC[C@H]2[C@@]12C=C[C@H](O)[C@@](C)(C(=O)O1)[C@H]2[C@@H]3C(=O)O`, the molecule was called inactive. On to `OCc1cccc(Oc2ccccc2)c1`, for which the result was inactive.

Consider `C=CCN(CC=C)CC=C`, for which the call was inactive.

Turning to `CC(C)(N=C=O)c1cccc(C(C)(C)N=C=O)c1`, the molecule was classed as inactive.

For `C[Si]1(C)O[Si](C)(C)O[Si](C)(C)O1`, the molecule was called inactive.

Consider `CCOc1ccccc1O`, for which the molecule was classed as inactive.

On to `Cc1cc(=O)oc2cc(N(C)C)ccc12`, for which the outcome was inactive. In the case of `CCCCOCC`, the call was inactive. The value for `C1CCCCC1` was “inactive”; that for `CC1=CC[C@@]23C[C@@H]1C(C)(C)[C@@H]2CC[C@H]3C` was “inactive”. With `O=C1NC2NC(=O)NC2N1` (stereo not drawn), the molecule was classed as inactive. `Nc1ccc(NCCO)c([N+](=O)[O-])c1`: the outcome was inactive. Regarding `CC(C)(CO)[C@@H](O)C(=O)NCCC(=O)O`, the result was inactive. The value for `C[Si](C)(C)O[Si](C)(C)C` was “inactive”.

The values above are taken from PubChem BioAssay (EPA / NIEHS).
